Potency data for 21 compounds are collected here from PubChem BioAssay (NCATS).

Calls of active or inactive are those of the source. No rule for the calls is given here.
Potency is read from the fitted curve at half-maximal effect.

A short description of one test: Immunotoxin (HA22) sensitization/mitigation study. Vehicle arm (PBS) (AID 1159510). The conditions noted are these: cancer cells viability with PBS vehicle (HA22 study); series mostly up to 46.1 µM.
`CS(=O)c1ccc(-c2nc(-c3ccc(F)cc3)c(-c3ccncc3)[nH]2)cc1` (stereo unspecified): the Potency result is “inactive”.
Turning to `CC(C)n1c(C=C[C@H](O)C[C@H](O)CC(=O)O)c(-c2ccc(F)cc2)c2ccccc21`, the Potency was 8.33 µM (active).
The same measure, in the same setting: under `Cc1sc2c(c1C)C(c1ccc(Cl)cc1)=N[C@@H](CC(=O)OC(C)(C)C)c1nnc(C)n1-2` stands 0.0743 µM (active); under `CC1=C2C[C@@H]3[C@@H](CC=C4C[C@@H](O)CC[C@@]43C)[C@@H]2CC[C@]12O[C@H]1C[C@H](C)CN[C@H]1[C@H]2C`, 23.5 µM (active); under `Cn1c(CCCC(=O)O)nc2cc(N(CCCl)CCCl)ccc21`, “inactive”.

A further test in a line: Immunotoxin (SS1P) sensitization/mitigation study. Vehicle arm (DMEM) (AID 1159513). The conditions noted are these: cell viability with vehicle (DMEM); series mostly up to 46.1 µM.
On to `Cc1ccc(-n2nc(C(C)(C)C)cc2NC(=O)Nc2ccc(OCCN3CCOCC3)c3ccccc23)cc1`, for which the Potency entry was “inactive”.
The same measure, in the same setting: to `CC(C)C[C@H](NC(=O)[C@H](CCc1ccccc1)NC(=O)CN1CCOCC1)C(=O)N[C@@H](Cc1ccccc1)C(=O)N[C@@H](CC(C)C)C(=O)[C@@]1(C)CO1` belongs 0.0418 µM (active).
On the same count and under the same terms, under `C=CC(=O)Nc1cc2c(Nc3ccc(F)c(Cl)c3)ncnc2cc1OCCCN1CCOCC1` stands 26.4 µM (active); under `COC1(CS(=O)c2ccccc2)CCN(CCc2c[nH]c3ccc(F)cc23)CC1` (stereo unspecified), “inactive”; under `C[C@@H]1[C@@H](CC(C[C@H]2O[C@@H]3O[C@]4(C)CC[C@@H]5[C@H](C)CC[C@@H]([C@H]2C)[C@@]35OO4)C[S+](=O)([O-])c2ccc(COC(=O)N(C)C)cc2)O[C@@H]2O[C@]3(C)CC[C@H]4[C@H](C)CC[C@@H]1[C@@]24OO3` (stereo partly specified), 0.418 µM (active).
For the compound `CCCCC/C=C\C/C=C\C/C=C\C/C=C\CCCC(=O)NC1CC1`, the Potency result is “inactive”.
The same measure, in the same setting: to `CC1=C(/C=C/C(C)=C/C=C/C(C)=C/C(=O)Nc2ccc(O)cc2)C(C)(C)CCC1` belongs 23.5 µM (active); to `COc1cc(Nc2c(C#N)cnc3cc(OCCCN4CCN(C)CC4)c(OC)cc23)c(Cl)cc1Cl`, 23.5 µM (active).
Still for that read-out and setting: to `CNC(=O)N1N=C(c2ccc(N)cc2)c2cc3c(cc2CC1C)OCO3` (stereo unspecified) belongs 5.26 µM (active).
On the same count and under the same terms, under `CC(O)(CS(=O)(=O)c1ccc(F)cc1)C(=O)Nc1ccc(C#N)c(C(F)(F)F)c1` (stereo unspecified) stands “inactive”; under `COC[C@H]1OC(=O)c2coc3c2[C@@]1(C)C1=C(C3=O)C2CCC(=O)[C@@]2(C)C[C@H]1OC(C)=O` (stereo partly specified), 16.6 µM (active).
For the compound `CN(C)CCN(C)CCc1ccc(Cl)c(Cl)c1`, the Potency result is “inactive”.
Consider `COc1cccc2c1C(=O)c1c(O)c3c(c(O)c1C2=O)C[C@@](O)(C(=O)CO)C[C@@H]3O[C@H]1C[C@H](N)[C@H](O)[C@H](C)O1`, for which the Potency is 0.187 µM (active).
On the same count and under the same terms, under `CO[C@@H](C(=O)N1Cc2[nH]nc(NC(=O)c3ccc(N4CCN(C)CC4)cc3)c2C1)c1ccccc1` stands 23.5 µM (active); under `C[C@@H]1[C@@H](C(=O)C[C@H]2O[C@@H]3O[C@]4(C)CC[C@@H]5[C@H](C)CC[C@@H]([C@H]2C)[C@@]35OO4)O[C@@H]2O[C@]3(C)CC[C@H]4[C@H](C)CC[C@@H]1[C@@]24OO3`, 0.209 µM (active).
Still for that read-out and setting: under `COc1cc([C@@H]2c3cc4c(cc3[C@H](O)[C@H]3COC(=O)[C@H]23)OCO4)cc(OC)c1OC` stands 0.0083 µM (active); under `CS(=O)c1ccc(-c2nc(-c3ccc(F)cc3)c(-c3ccncc3)[nH]2)cc1` (stereo unspecified), “inactive”; under `CC(C)n1c(C=C[C@H](O)C[C@H](O)CC(=O)O)c(-c2ccc(F)cc2)c2ccccc21`, 9.35 µM (active).
The same measure, in the same setting: to `Cc1sc2c(c1C)C(c1ccc(Cl)cc1)=N[C@@H](CC(=O)OC(C)(C)C)c1nnc(C)n1-2` belongs 10.5 µM (active).
With `CC1=C2C[C@@H]3[C@@H](CC=C4C[C@@H](O)CC[C@@]43C)[C@@H]2CC[C@]12O[C@H]1C[C@H](C)CN[C@H]1[C@H]2C`, the Potency is 20.9 µM (active).
Still for that read-out and setting: under `Cn1c(CCCC(=O)O)nc2cc(N(CCCl)CCCl)ccc21` stands “inactive”.
